Growth data for 39 molecules are collected here from PubChem BioAssay (NCI).

SMILES strings stand for the structures. This is part of a sample that, as a whole, favours compounds with a hit. Of some 83,000 tested, about 20% had one in any assay.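 Growth was measured after 48 h exposure to one concentration of compound in 96-well plates. Values under 10 count as active.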 A number with no mark means an inactive call. The source made the active and inactive calls.

For one test, the system named is SK-MEL-5 melanoma. Description: NCI-60 one-dose screen, 48 h (100 = growth as untreated, 0 = no growth, -100 = all killed). The conditions noted are these: 10 µM unless noted.
Consider `O=C(CCCCC(=O)N/N=C\c1ccccc1O)N/N=C\c1ccccc1O`, for which the growth is -14.9% (active). As for `Cc1cc2nc(NC(=O)CN3CCN(CCN4C(=O)c5cccc6cccc(c56)C4=O)CC3)sc2cc1C`, the growth was 77%. On the same count and under the same terms, next, `COc1cc(C(=O)/C=C/c2cccnc2Nc2ccc(Cl)cc2)cc(OC)c1OC`: -86.8% (active).

On to `COc1cc(/C=C/C(=O)Nc2cccnc2Nc2ccc(F)cc2)cc(OC)c1OC`, for which the growth was 95.8%. The same measure, in the same setting: to `COC(=O)[C@@H]1CCCN1C(=O)[C@@H]1CCCN1C(=O)[C@H](Cc1ccccc1)NC(=S)Nc1cc(C(F)(F)F)cc(C(F)(F)F)c1` belongs 86.4%; to `O=[N+]([O-])c1ccccc1/C=N\NC(=S)N/N=C/c1ccccc1[N+](=O)[O-]`, 59.1%.

Consider `O=[N+]([O-])c1ccc2c(c1)Cc1cc(F)ccc1-2`, for which the growth was 86.4%. Same read-out and setting: to `CCc1c(Nc2ccccc2C)nc(N)[nH]c1=O` belongs 107%.

Regarding `CCNc1ncnc2c1cnn2C1CCCO1` (centres undefined), the growth was 105%. Still for that read-out and setting: to `CC(O)CN(CC(C)O)c1ccc2c(c1)Cc1cc([N+](=O)[O-])ccc1-2` (centres undefined) belongs 103%.

A further test relates to UACC-62 melanoma. The test is described as above. The note with it: 10 µM unless noted.
`O=C(CCCCC(=O)N/N=C\c1ccccc1O)N/N=C\c1ccccc1O`: the growth was 13.5%. Same read-out and setting: to `O=c1ccccc(-c2ccc(Br)cc2)c1O` belongs -49.3% (active). Same read-out and setting: next, `Cc1cc2nc(NC(=O)CN3CCN(CCN4C(=O)c5cccc6cccc(c56)C4=O)CC3)sc2cc1C`: 83.8%; `COc1cc(C(=O)/C=C/c2cccnc2Nc2ccc(Cl)cc2)cc(OC)c1OC`: -67% (active); `COc1cc(/C=C/C(=O)Nc2cccnc2Nc2ccc(F)cc2)cc(OC)c1OC`: 94.7%. For the molecule `COc1cc(-c2nn(-c3ccc(Br)cc3)cc2C(=O)O)ccc1O`, the growth is 109%. On the same count and under the same terms, to `CCCCCC(=O)Oc1ccc(/C(=C(\C)c2ccc(OC)cc2)c2ccc(OCCN3CCCCC3)cc2)cc1` belongs 6.92% (active); to `COC(=O)[C@@H]1CCCN1C(=O)[C@@H]1CCCN1C(=O)[C@H](Cc1ccccc1)NC(=S)Nc1cc(C(F)(F)F)cc(C(F)(F)F)c1`, 85.3%; to `O=[N+]([O-])c1ccccc1/C=N\NC(=S)N/N=C/c1ccccc1[N+](=O)[O-]`, 55.5%. On the same count and under the same terms, to `O=[N+]([O-])c1ccc2c(c1)Cc1cc(F)ccc1-2` belongs 85.2%; to `CC[N+](CC)=c1sc2c(s1)C(c1ccc(Cl)cc1)Oc1ccc(Cl)cc1-2` (centres undefined), -2.82% (active). With `Clc1ccc2c(NCCCCNc3nc(N4CCOCC4)nc4ccccc34)ccnc2c1`, the growth is 99.1%.

Take `CCc1c(Nc2ccccc2C)nc(N)[nH]c1=O`: the growth is 110%.

In the case of `CCNc1ncnc2c1cnn2C1CCCO1` (centres undefined), the growth was 107%. On to `CC(O)CN(CC(C)O)c1ccc2c(c1)Cc1cc([N+](=O)[O-])ccc1-2` (centres undefined), for which the growth is 95.7%.

In a further test the test system is LOX IMVI melanoma. The description is as above. The conditions noted are these: 10 µM unless noted.
On to `O=C(CCCCC(=O)N/N=C\c1ccccc1O)N/N=C\c1ccccc1O`, for which the growth is 26.2%. Still for that read-out and setting: next, `COc1cc(-c2nc(C(=O)NCC(=O)NO)nn2-c2ccc(Cl)cc2)cc(OC)c1OC`: 95.9%. On the same count and under the same terms, to `O=c1ccccc(-c2ccc(Br)cc2)c1O` belongs 4.54% (active). Consider `Cc1cc2nc(NC(=O)CN3CCN(CCN4C(=O)c5cccc6cccc(c56)C4=O)CC3)sc2cc1C`, for which the growth was 77.9%. The same measure, in the same setting: to `COc1cc(C(=O)/C=C/c2cccnc2Nc2ccc(Cl)cc2)cc(OC)c1OC` belongs -65.5% (active).

As to `COc1ccc(-c2nnc(SCC(=O)c3ccc(Cl)cc3)o2)cc1`, the growth is 97.1%. Still for that read-out and setting: to `COc1cc(/C=C/C(=O)Nc2cccnc2Nc2ccc(F)cc2)cc(OC)c1OC` belongs 100%. The same measure, in the same setting: to `O=C1/C(=C/c2ccccc2O)N=C2SCCCN12` belongs 96.5%. Still for that read-out and setting: to `CC(C)(CCCN=C(N)Nc1ccc(Cl)cc1)c1ccc(F)cc1` belongs 57.8%.

Turning to `CCCCC[C@H]1C/C=C2/C(=O)C=C[C@@H]2C/C=C\CCCC(=O)O1`, the growth is -79.1% (active). Still for that read-out and setting: next, `COc1ccc2c(c1)C(=O)/C(=C/c1ccccn1)CC2`: 44.5%. On to `C=C1C(=O)O[C@H]2[C@H]1CC/C(COC(=O)NCCc1ccc(OC)c(OC)c1)=C\CC[C@@]1(C)O[C@@H]21`, for which the growth is 75%.

As to `COc1cc(-c2nn(-c3ccc(Br)cc3)cc2C(=O)O)ccc1O`, the growth is 102%.

As to `CCCCCC(=O)Oc1ccc(/C(=C(\C)c2ccc(OC)cc2)c2ccc(OCCN3CCCCC3)cc2)cc1`, the growth is 33.5%. On the same count and under the same terms, next, `COC(=O)[C@@H]1CCCN1C(=O)[C@@H]1CCCN1C(=O)[C@H](Cc1ccccc1)NC(=S)Nc1cc(C(F)(F)F)cc(C(F)(F)F)c1`: 88.5%.

Regarding `CCOc1ccc(C(C)=O)cc1NC(=O)c1cccc(-c2nnn(CC)n2)c1`, the growth is 49.2%. Still for that read-out and setting: to `O=[N+]([O-])c1ccccc1/C=N\NC(=S)N/N=C/c1ccccc1[N+](=O)[O-]` belongs 43.4%; to `O=[N+]([O-])c1ccc2c(c1)Cc1cc(F)ccc1-2`, 103%. In the case of `CC(=O)OC[C@H]1O[C@H](OC(C)=O)[C@H](NC(=O)/C=C/CCl)[C@@H](OC(C)=O)[C@@H]1OC(C)=O`, the growth is 68.8%. The same measure, in the same setting: to `CCC#CC[C@H](O)C/C=C1/C(=O)C=C[C@@H]1C/C=C\CCCC(=O)OC` belongs -72.2% (active). On the same count and under the same terms, to `CC/C=C\C[C@H](O)C/C=C1/C(=O)C=C[C@@]1(C)C/C=C\CCCC(=O)OC` belongs 94.3%; to `CC[N+](CC)=c1sc2c(s1)C(c1ccc(Cl)cc1)Oc1ccc(Cl)cc1-2` (centres undefined), -62.7% (active); to `COc1cccc(-c2nc(SCC(=O)Nc3ccc(C(=O)/C=C/c4ccc(OC)c(OC)c4)cc3)[nH]c(=O)c2C#N)c1`, 81.4%. Still for that read-out and setting: next, `COc1ccc(CN2c3ccccc3Oc3ccccc32)cc1O`: 39.5%; `C=C1C(=O)O[C@H]2[C@H]1CC/C(C=Nc1ccc(C(F)(F)F)cc1N)=C\CC[C@@]1(C)O[C@@H]21`: -48.9% (active); `COc1ccc2c(c1)C(=O)/C(=C/c1cccnc1)CC2`: 88.5%.

Consider `Clc1ccc2c(NCCCCNc3nc(N4CCOCC4)nc4ccccc34)ccnc2c1`, for which the growth is -66.6% (active). Take `COc1ccccc1Nc1nc(-c2cc3cccc(C(F)(F)F)c3oc2=O)cs1`: the growth was 17.3%. Still for that read-out and setting: next, `CCc1c(Nc2ccccc2C)nc(N)[nH]c1=O`: 107%. Same read-out and setting: next, `O=c1oc2c(C(F)(F)F)cccc2cc1-c1csc(Nc2ccc(OCCF)cc2)n1`: 19.7%.

Turning to `COc1ccc(CN2c3ccccc3Sc3ccccc32)c(C(F)(F)F)c1`, the growth is 54.7%. On the same count and under the same terms, next, `COc1cc2c(cc1O)CC[C@@H]1[C@@H]2CC[C@]2(C)[C@@H](OCCN(C)C)CC[C@@H]12`: 52.5%; `CCNc1ncnc2c1cnn2C1CCCO1` (centres undefined): 111%; `NC(=NCCCC1(c2ccccc2)CCCC1)Nc1ccc(Cl)cc1`: -50% (active).

Take `CCOc1ccc(-n2nc(C(=O)Nc3cc(OC)c(OC)c(OC)c3)nc2-c2cc(OC)c(OC)c(OC)c2)cc1`: the growth is 89%. On to `COc1ccc(CN2c3ccccc3Sc3ccccc32)cc1O`, for which the growth was 43.1%. On the same count and under the same terms, next, `NCCNc1nc(Nc2ccc(-c3nc4ccccc4[nH]3)cc2)c2cn[nH]c2n1`: -17.8% (active).

As for `COc1cccc2c1C(=O)c1c(O)c3c(c(O)c1C2=O)C[C@](O)(C(=O)CO)C[C@H]3O[C@@H]1C[C@@H](NC(=O)CCCCCN(C)C2(c3ccc(F)cc3)CC3CCC2C3)[C@H](O)[C@@H](C)O1` (some centres undefined), the growth is -90.5% (active).

On to `CC(O)CN(CC(C)O)c1ccc2c(c1)Cc1cc([N+](=O)[O-])ccc1-2` (centres undefined), for which the growth is 96.2%.
